Records with an inconclusive call do not appear. Active and inactive are the calls of the source. The call rests on the fitted dose curve. Residues, ends and D or L forms follow the SMILES beside them.

Peroxisome proliferator-activated receptor delta (Homo sapiens), sequence (Q03181 whole entry, looked up): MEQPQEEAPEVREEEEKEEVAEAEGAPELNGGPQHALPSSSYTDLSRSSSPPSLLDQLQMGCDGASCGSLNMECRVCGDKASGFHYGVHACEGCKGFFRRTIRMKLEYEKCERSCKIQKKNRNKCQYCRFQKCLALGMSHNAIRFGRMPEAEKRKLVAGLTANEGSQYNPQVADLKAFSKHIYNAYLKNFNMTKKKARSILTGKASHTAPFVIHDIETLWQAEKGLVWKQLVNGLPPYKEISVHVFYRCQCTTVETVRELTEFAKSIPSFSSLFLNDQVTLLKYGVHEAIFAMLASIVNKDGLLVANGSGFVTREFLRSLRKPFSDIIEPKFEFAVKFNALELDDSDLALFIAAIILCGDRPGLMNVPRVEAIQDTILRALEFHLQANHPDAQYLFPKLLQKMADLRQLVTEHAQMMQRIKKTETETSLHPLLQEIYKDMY

The experiment deals with Peroxisome proliferator-activated receptor delta (Homo sapiens) (UniProt Q03181). Nature of the experiment: qHTS assay to identify small molecule agonists of the peroxisome proliferator-activated receptor delta (PPARd) signaling pathway (AID 743212). The following applies: HEK293H PPARd-UAS-bla, beta-lactamase FRET ratio, 17 h; series mostly up to 62.6 µM. From the text:
U.S. Tox21 Program National Center for Advancing Translational Sciences [NCATS] NIH Chemical Genomics Center [NCGC] U.S. Environmental Protection Agency [EPA] National Institutes of Environmental Health Sciences [NIEHS] National Toxicology Program [NTP] U.S. Food and Drug Administration [FDA] Tox21 Assay Overview: The peroxisome proliferator-activated receptors (PPARs) are lipid-activated transcription factors of the nuclear receptor superfamily with three distinct subtypes namely PPAR alpha, PPAR delta (PPARd) and PPAR gamma. All these subtypes heterodimerizes with Retinoid X receptor (RXR) and have different physiological functions. […] To identify the compounds that activate PPAR-delta signaling, GeneBLAzer PPAR delta UAS-bla HEK293H cell line (Invitrogen, Carlsbad, CA, USA) containing a beta-lactamase reporter gene under the control of an Upstream Activator Sequence (UAS) was used to screen the Tox21 compound library.
Tox21 Assay Protocol Summary: PPARd-bla cells were dispensed at 3000 cells/6uL/well in 1536-well black wall/clear bottom plates using a Multidrop Combi (Thermo Fisher Scientific, Waltham, MA) dispenser. After the assay plates were incubated at 37 C and 5% CO2 for 5 h, 23 nL of compounds dissolved in DMSO, positive controls or DMSO only was transferred to the assay plate by a Pintool station (Kalypsys, San Diego, CA). The assay plates were incubated at 37C for 17 h. After 1 uL of LiveBLAzerTM B/G FRET substrate was added using a Bioraptr Flying Reagent Dispenser (FRD) workstation (Beckman Coulter, Indianapolis, IN, USA), the plates were incubated at room temperature for 2 h, and fluorescence intensity was measured by an Envision plate reader (PerkinElmer, Shelton, CT).
`CC(C)(Oc1ccc(C2CC2(Cl)Cl)cc1)C(=O)O` (stereo not given): the outcome was inactive.

For the compound `Cc1ccccc1C(OCCN(C)C)c1ccccc1` (stereo not given), the result was inactive. In the case of `NC(=O)c1cnccn1`, the outcome was inactive. For `Cn1c(=O)c2[nH]cnc2n(C)c1=O`, the result was inactive. For the compound `O=C(O)CS`, the result was inactive. In the case of `CC(=O)OCC(COC(C)=O)OC(C)=O`, the outcome was inactive.

For the compound `O=C(O)c1cc(N=Nc2ccc(S(=O)(=O)Nc3ccccn3)cc2)ccc1O`, the outcome was inactive.

`COC(=O)[C@H](Cc1ccccc1)NC(=O)[C@@H](N)CC(=O)O` (H-Asp-Phe-OMe): the outcome was inactive. As to `CC(=O)NS(=O)(=O)c1ccc(N)cc1`, the result was inactive.

As for `C/C=C/c1ccc(OC)cc1`, the outcome was inactive.

For the compound `CCCCC(CC)COC(=O)/C=C/c1ccc(OC)cc1` (stereo not given), the result was inactive. The same measure for `c1ccc2[nH]ccc2c1`: “inactive”; for `CC(O)C(=O)O` (stereo not given): “inactive”. The result for `O=C(O)/C=C\C(=O)O` reads “inactive”. For the compound `O=C(c1ccccc1)C(O)c1ccccc1` (stereo not given), the outcome was inactive.

`Cc1cn([C@H]2C[C@H](N=[N+]=[N-])[C@@H](CO)O2)c(=O)[nH]c1=O`: the outcome was inactive. With `Nc1ccc(C(=O)O)cc1`, the outcome was inactive. As for `CCOc1ccc(NC(=O)CC(C)O)cc1` (stereo not given), the result was inactive. For `CC(O)CO` (stereo not given), the result was inactive. `COc1ccc2[nH]cc(CCNC(C)=O)c2c1`: the result was inactive. The same measure for `CCCCOC(=O)CC(CC(=O)OCCCC)(OC(C)=O)C(=O)OCCCC`: “inactive”. The same measure for `CCCN(CCC)S(=O)(=O)c1ccc(C(=O)O)cc1`: “inactive”. The result for `Cc1noc(NS(=O)(=O)c2ccc(N)cc2)c1C` reads “inactive”; that for `O=c1cc[nH]c(=S)[nH]1`, “inactive”; that for `Nc1ccc(S(=O)(=O)c2ccc(N)cc2)cc1`, “inactive”.

As to `NS(=O)(=O)c1cc(C(=O)O)c(NCc2ccco2)cc1Cl`, the result was inactive. Regarding `C[C@]12C=CC(=O)C=C1CC[C@@H]1[C@@H]2[C@@H](O)C[C@@]2(C)[C@H]1CC[C@]2(O)C(=O)CO`, the result was inactive. The result for `O=C(O)CCCCC(=O)O` reads “inactive”; that for `CC(O)CN(CCN(CC(C)O)CC(C)O)CC(C)O` (stereo not given), “inactive”.

With `NNC(=O)c1ccncc1`, the outcome was inactive. Take `Oc1ccc(/C=C/c2cc(O)cc(O)c2)cc1`: the outcome was inactive.

With `CCCNC(=O)NS(=O)(=O)c1ccc(Cl)cc1`, the result was inactive. In the case of `O=C(C1CCCCC1)N1CC(=O)N2CCc3ccccc3C2C1` (stereo not given), the outcome was inactive. The same measure for `O=C(O)CCC(=O)O`: “inactive”; for `Cc1ccc(O)cc1`: “inactive”; for `Cc1ccc(C)c(OCCCC(C)(C)C(=O)O)c1`: “inactive”. The result for `CC1(C)[C@@H]2CC[C@@]1(C)C(=O)C2` reads “inactive”. For `Cn1cc[nH]c1=S`, the outcome was inactive. Take `NC(=O)c1ccccc1O`: the outcome was inactive. Regarding `O=C(O)c1[nH]n(-c2ccc(S(=O)(=O)O)cc2)c(=O)c1N=Nc1ccc(S(=O)(=O)O)cc1`, the result was inactive.

These data come from PubChem BioAssay (Tox21).
